# From PubChem BioAssay
# RGS16-Gao HTS = modulators of RGS16 binding to Galphao, primary screen, biochemical, human proteins, multiplexed bead flow cytometry. bead-based flow cytometry RGS16-Galphao binding, fluorescence; actives lie on both sides. binding response (% of control), % at 10 µM. 220,000 compounds, 0.38% hits;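 note: Galphao activated by GDP with aluminum fluoride before binding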
# Target sequence (O15492 whole entry, looked up): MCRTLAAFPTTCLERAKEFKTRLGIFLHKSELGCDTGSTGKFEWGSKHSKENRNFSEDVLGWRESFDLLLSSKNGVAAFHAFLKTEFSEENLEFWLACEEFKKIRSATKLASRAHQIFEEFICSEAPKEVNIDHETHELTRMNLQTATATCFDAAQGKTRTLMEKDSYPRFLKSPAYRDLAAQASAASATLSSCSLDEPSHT
# Target sequence (P09471 whole entry, looked up): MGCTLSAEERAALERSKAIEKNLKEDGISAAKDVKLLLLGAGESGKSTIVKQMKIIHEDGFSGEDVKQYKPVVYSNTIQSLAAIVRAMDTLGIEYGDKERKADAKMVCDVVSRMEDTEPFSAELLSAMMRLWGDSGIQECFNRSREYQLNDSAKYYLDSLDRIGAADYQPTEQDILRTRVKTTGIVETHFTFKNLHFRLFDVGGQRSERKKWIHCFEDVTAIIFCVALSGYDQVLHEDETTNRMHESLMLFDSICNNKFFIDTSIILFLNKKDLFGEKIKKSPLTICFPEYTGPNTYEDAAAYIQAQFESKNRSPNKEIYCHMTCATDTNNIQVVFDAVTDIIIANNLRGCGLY
# RGS8-Gao reg = RGS8-Galphao binding modulators, primary screen, biochemical, multiplexed bead flow cytometry. Guanine nucleotide-binding protein G(o) subunit alpha (Homo sapiens), P09471. actives lie on both sides. response (percent of control binding), % at 10 µM. 220,000 compounds, 0.34% hits. AID 1423, 2008; in the data active = response below about 60% or above about 140%; inactive = in between;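 note: Galphao activated as the GDP aluminium fluoride complex binding bead-coupled RGS8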
# Target sequence (P09471 whole entry, looked up): as above
# GSH bead fluor = compound fluorescence on glutathione beads, profiling panel, artefact control, biophysical, 488/530 nm, flow cytometry; 190,000 compounds, 0.25% hits; GSH beads flow cytometry, compound fluorescence 488/530 nm; hits give high values; AID 1776, 2009; fluorescence (KMESF) at 10 µM; in the data active = fluorescence above about 89;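 note: glutathione beads carrying GST-tagged Bcl family fusion proteins plus one bare bead set; values are compound well signal with DMSO vehicle wells as background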
# Avidin bead fluor = green autofluorescence of compounds with avidin beads – biophysical, 488/530 nm, flow cytometry, artefact control, profiling panel; fluorescence (KMESF) at 10 µM; AID 1775, 2009; compound fluorescence 488/530 nm; hits give high values; 220,000 compounds, 0.38% hits; in the data active = fluorescence above about 47
# RGS4-Gao reg = modulators of RGS4 binding to Galphao, primary screen, biochemical, multiplexed bead flow cytometry | Guanine nucleotide-binding protein G(o) subunit alpha (Homo sapiens), P09471 | 220,000 compounds, 0.33% hits | AID 1415, 2008 | actives lie on both sides | binding response (% of control), % at 10 µM; in the data active = binding response below about 49% or above about 150%; inactive = in between;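 note: fluorescent Galphao activated with aluminum fluoride binding bead-coupled RGS4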
# RGS7-Gao = RGS7-Galphao binding modulators, primary screen, biochemical, multiplexed bead flow cytometry; Guanine nucleotide-binding protein G(o) subunit alpha (Homo sapiens), P09471; actives lie on both sides; binding response (% of control), % at 10 µM; 220,000 compounds, 0.35% hits; in the data active = binding response below about 49% or above about 150%; inconclusive = no clear call, values can overlap the other calls; inactive = in between;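 note: fluorescent Galphao held in activated GDP-AlF4 state binding bead-coupled RGS7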
# RGS-Gao = modulators of RGS–Galpha-o binding, primary screen, biochemical, multiplexed beads, flow cytometry, RGS4/7/8/16/19. multiplexed bead flow cytometry. 1,600 compounds, 99% hits. AID 1504, 2009. shares compounds with RGS16-Gao HTS. RGS4–Galpha-o binding response, % at 10 µM;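 note: fluorescently labeled Galpha-o bound to GDP with aluminium fluoride binding biotinylated RGS beads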
# Biotin-avidin = disruption of biotin probe capture by avidin, counter-screen for RGS protein interaction modulators, biochemical, flow cytometry, bead-based. inhibition, % at 10 µM. 1,700 tested, under 10 active. streptavidin beads, fluorescein-biotin binding. AID 1783, 2009. shares compounds with RGS16-Gao HTS;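 active = inhibition above 50%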;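 note: median green fluorescence of gated singlet beads compared with DMSO control wells; 0% = DMSO wells and 100% = complete loss of bead fluorescence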
# RGS8-Gao single = RGS8-Galphao binding modulators, confirmation, biochemical, multiplexed bead flow cytometry, single concentration. shares compounds with RGS16-Gao HTS. bead-based flow cytometry RGS8-Galphao binding, fluorescence; actives lie on both sides. binding response (% of control), % at 10 µM. 1,700 compounds, 3% hits; in the data active = binding response below about 72% or above about 130%; inactive = in between;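 note: Galphao activated as GDP AlF4 complex before binding bead RGS8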
# RGS7-Gao confirm = RGS7-Galphao binding modulators, confirmation, biochemical, multiplexed bead flow cytometry, single concentration | shares compounds with RGS16-Gao HTS | bead-based flow cytometry RGS7-Galphao binding; actives lie on both sides | response (percent of control binding), % at 10 µM | 1,700 compounds, 7.8% hits; in the data active = response below about 75% or above about 130%; inactive = in between;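 note: fluorescent Galphao activated with GDP and aluminum fluoride binding bead-coupled RGS7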
# RGS16-Gao single = modulators of RGS16-Galphao protein binding, confirmation, biochemical, single concentration, multiplexed bead flow cytometry; shares compounds with RGS16-Gao HTS; bead-based flow cytometry; actives lie on both sides; response (% of control binding), % at 10 µM; 1,700 compounds, 4% hits; in the data active = response below about 74% or above about 130%; inactive = in between;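 note: Galphao activated as the GDP aluminium fluoride complex binding bead-coupled RGS16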
# RGS4-Gao confirm = modulators of RGS4-Galphao protein binding, confirmation, biochemical, single concentration, multiplexed bead flow cytometry; AID 1840, 2009; binding response (% of control), % at 10 µM; actives lie on both sides; shares compounds with RGS16-Gao HTS; 1,700 compounds, 4% hits; in the data active = binding response below about 74% or above about 130%; inactive = in between
# RGS19-Gao single = regulators of RGS19-Galphao binding, confirmation, biochemical, single point, multiplexed bead flow cytometry. response (percent of control binding), % at 10 µM. shares compounds with RGS16-Gao HTS. 1,700 compounds, 5% hits. bead-based flow cytometry RGS19-Galphao binding; actives lie on both sides; in the data active = response below about 50% or above about 160%; inactive = in between;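 note: 100% = no compound control and 0% = blank background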
# * = called active by the depositor; u = inconclusive; x = no result given; [ ] = dose if it differs, or a comment. This is a sample that favours compounds with a hit; in the whole collection about 1.2% have one here. Unless noted, the rule behind the calls is not given here.
SMILES,RGS16-Gao HTS,RGS8-Gao reg,GSH bead fluor,Avidin bead fluor,RGS4-Gao reg,RGS7-Gao,Biotin-avidin,RGS8-Gao single,RGS7-Gao confirm,RGS16-Gao single,RGS4-Gao confirm,RGS19-Gao single,others
CCN1/C(=C/C(C)=C/c2sc3ccccc3[n+]2CC)Sc2ccccc21,39,53*,10,5,57,80,-5,84,92,80,98,84,RGS-Gao=57*
COc1ccc(NC(=S)NCCc2ccc(F)cc2)c(OC)c1,19*,66,9,2,88,92,-1,100,99,98,100,95,RGS-Gao=88*
CCC(=O)N1CCc2cc(Br)cc(S(=O)(=O)NCc3ccco3)c21,104,101,23,10,102,98,x,x,x,x,x,x,
CCN1/C(=C/C=C/C=C/c2sc3ccccc3[n+]2CC)Sc2ccccc21,97,89,4,x,31*,122,-46,63*,101,58*,-8.0*,x,
O=C1c2cccc3c([N+](=O)[O-])ccc(c23)C(=O)N1CCc1ccccn1,96,98,x,8,96,u,x,x,x,x,x,x,
C=CCn1c(Cc2c[nH]c3ccccc23)nnc1SCC(=O)NCc1ccccc1,38,54*,26,5,47*,42*,-1,101,103,100,103,106,
Cc1nc(NCCN2CCOCC2)c2nnn(Cc3ccccc3Cl)c2n1,93,103,46,8,101,100,x,x,x,x,x,x,
CC(=O)O/N=C1\C(=O)N(Cc2ccc(C)cc2)c2ccccc21,18,58*,15,10,76,71,x,x,x,x,x,x,RGS-Gao=76*
N/C(=N\OC(=O)c1csnn1)c1ccc(C(F)(F)F)cc1,95,96,x,7,95,u,x,x,x,x,x,x,
COc1ccc(C2CC(c3ccc(Br)cc3)Nc3nc(N)nn32)cc1 (stereo not given),106,102,20,13,103,100,x,x,x,x,x,x,
COc1ccc(OC)c2c1C(=O)C(Cl)=C(Cl)C2=O,-14*,45*,x,0,58,u,x,x,x,x,x,x,RGS-Gao=58*
COc1cccc2cc(C(C)=O)oc12,112,97,20,8,100,96,x,x,x,x,x,x,
CCOc1ccc(-n2c(C)nc3cc(C(=O)NCCCN4CCOCC4)ccc32)cc1,151,117,34,8,107,107,x,x,x,x,x,x,
Cc1cc(C(=O)CSc2nc3ccccc3c(=O)[nH]2)c(C)n1C,11*,10*,24,-1,18*,8.0*,0,104,102,104,102,98,
C=CCn1c(CNC(=O)c2ccccc2F)nnc1SCc1nc2ccccc2c(=O)[nH]1,x,x,10,x,x,x,-1,98,96,97,97,89,
COc1cc(SSc2cc(OC)cc([N+](=O)[O-])c2N)c(N)c([N+](=O)[O-])c1,39,76,x,5,102,u,x,x,x,x,x,x,
O=C(NNc1c(F)c(F)cc(F)c1F)c1cc2ccccc2oc1=O,101,98,24,8,100,96,x,x,x,x,x,x,
CCC(C)(C)NC(=O)C(c1cccn1C)N(Cc1ccc(OC)cc1)C(=O)Cn1nnc2ccccc21 (stereo not given),99,101,17,22,101,98,x,x,x,x,x,x,
CCOC(=O)C1CCCN(c2c(N3CCN(c4cccc(Cl)c4)CC3)c(=O)c2=O)C1 (stereo not given),16*,30*,17,0,29*,18*,-1,104,101,102,101,94,
COc1ccc(C(c2nnnn2C2CCCC2)N2CCC(C)CC2)c(OC)c1 (stereo not given),x,x,32,x,188*[activator],174*[activator],1,102,103,102,103,113,
CC1(C)CC(NC(=O)c2ccccc2C(=O)NC2CC(C)(C)NC(C)(C)C2)CC(C)(C)N1,99,101,12,9,99,96,x,x,x,x,x,x,
Cc1nn(-c2ccccc2)c(C)c1/C=N/NC(=O)c1cccs1,75,98,12,10,104,100,x,x,x,x,x,x,
CC(C)N1CCN(Cc2cn[nH]c2C2CCCCC2)CC1CCO (stereo not given),104,103,10,3,104,110,x,x,x,x,x,x,
CCSc1nnc(NC(=O)C(CC)(C(F)(F)F)C(F)(F)F)s1,101,102,11,9,101,101,x,x,x,x,x,x,
CCOC(=O)/C=C1\SCC(=O)N1CC(=O)Nc1ccc(C(C)C)cc1,301,142*[activator],19,5,114,110,-1,99,100,97,99,100,RGS-Gao=114*
Cc1cc(C)nc(NC(=NCCc2c[nH]c3ccccc23)NC(=O)Nc2ccc(Cl)c(Cl)c2)n1,13*,82,11,10,108,106,0,100,100,100,100,108,RGS-Gao=108*
COc1cc(CCC(=O)O)on1,-8.1*,20*,x,-1,-10*,u,-1,98,81,94,90,80,
